Data on six compounds can be found in PubChem BioAssay (Tox21).

Molecules are shown by their SMILES. Values without a mark were called inactive. Inconclusive results are not listed. Active and inactive are the calls of the source. Unless noted, the call rests on the fitted dose curve; in most records, active means well fitted curve in the direction sought with a large enough effect in the repeat runs; inconclusive means weak or mixed curves; inactive means no such curve, though single readings can be large; an effect the other way counts as inactive or inconclusive.

The target in test [1] is Luciferin 4-monooxygenase (Photinus pyralis) (UniProt P08659). As to the kind of experiment: qHTS assay to identify small molecule inhibitors of firefly luciferase (AID 1224835). Further: nearly all actives have a fitted effect of over 25% in size. Further: potency means the concentration at half of the fitted maximal effect. The method, boiled down: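 Biochemical qHTS: compounds run as interplate titrations against purified firefly enzyme, with D-luciferin and ATP each at its KM concentration. Light output recorded by CCD imaging.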
Background: In qHTS, concentration-response curves come from the screen itself.

Test [2] can be described thus: qHTS assay to identify small molecule agonists of the constitutive androstane receptor (CAR) signaling pathway - cell viability counter screen (AID 1224836). Further: nearly all actives have a fitted effect of over 45% in size. An outline of the steps:
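Using CellTiter-Fluor, viability of HepG2 cells harbouring hCAR and CYP2B6-2.2kb was measured following 23 h incubation with a 15-concentration compound series plus PK11195 (0.75 uM final).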

Test [3] can be described thus: qHTS assay to identify small molecule antagonists of the constitutive androstane receptor (CAR) signaling pathway - cell viability counter screen (AID 1224837). Further: nearly all actives have a fitted effect of over 45% in size. An outline of the steps: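 Fluorescence from CellTiter-Fluor served as the viability signal. Human hepatoma HepG2 cells stably bearing hCAR and CYP2B6-2.2kb received compound plus CITCO (50 nM final) for 23 hr.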

Test [4] concerns the target Nuclear receptor subfamily 1 group I member 3 (Homo sapiens) (UniProt Q14994). As to the kind of experiment: qHTS assay to identify small molecule antagonists of the constitutive androstane receptor (CAR) signaling pathway (AID 1224838).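 Further: HepG2 cells stably expressing hCAR with CYP2B6 luciferase reporter stimulated by CITCO; nearly all actives have a fitted effect of over 40% in size.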 The method, boiled down: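 Quantitative HTS in double-stable HepG2-CYP2B6-hCAR cells. After 4 h plating, cells get compound (15 concentrations) and CITCO at 50 nM final, incubate 24 h at 37 C, then ONE-Glo luminescence is read.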

For test [5] the target is unchanged. As to the kind of experiment: qHTS assay to identify small molecule agonists of the constitutive androstane receptor (CAR) signaling pathway (AID 1224839). Further: nearly all actives have a fitted effect of over 15% in size. Further: potency means the concentration at half of the fitted maximal effect.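 On activation: HepG2 cells stably carrying human CAR and a CYP2B6 luciferase reporter.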 An outline of the steps:
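Double-stable HepG2 cells (hCAR, CYP2B6-2.2kb) seeded 4 h before compound addition. Exposure 24 h with 0.75 uM PK11195 final. Luciferase detected by ONE-Glo.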

A short description of test [6]: qHTS assay to identify small molecule antagonists of the estrogen related receptor signaling pathway with the pleiotropic PPARgamma coactivator (PGC) from Tox21 10K library - cell viability counter screen (AID 1224840; active means well fitted cell-killing curve with a large enough effect in the repeat runs, not every such curve was filed as active; further: nearly all actives have a fitted effect of over 40% in size; further: potency means the concentration at half of the fitted maximal effect). The method, boiled down:
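Compounds in DMSO, alongside positive and negative controls, were pinned onto PGC/ERR cells (2,000 per well). Exposure lasted 17.5 hours at 37 C, followed by a 30-minute CellTiter-Fluor incubation and fluorescence reading.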

A short description of test [7]: qHTS assay to identify small molecule antagonists of the estrogen related receptor signaling pathway with the pleiotropic PPARgamma coactivator (PGC) from Tox21 10K library (AID 1224841; call rule not given here; further: actives are mostly falling curves and most rising ones were filed inactive; nearly all actives have a fitted effect of over 50% in size). An outline of the steps: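 Compound exposure ran 18 hours at 37 C in PGC/ERR cells (2,000/well) that had first rested 6 hours in a 37 C/5% CO2 incubator. Luciferase activity was then detected with One-Glo after a 30-minute room-temperature step.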

A short description of test [8]: qHTS assay to identify small molecule agonists of the estrogen related receptor signaling pathway with the pleiotropic PPARgamma coactivator (PGC) from Tox21 10K library (AID 1224842). Further: nearly all actives have a fitted effect of over 15% in size. The method, boiled down:
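PGC/ERR reporter cell line, 2,000 cells per well, incubated 6 h at 37 C before 23 nL compound in DMSO was added. After 18 h at 37 C, One-Glo luminescence read following 30 min at room temperature.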

Test [9] in a line: qHTS assay to identify small molecule agonists of the hypoxia (HIF-1) signaling pathway - cell viability counter screen (AID 1224844; calls by dose curve; further: nearly all actives have a fitted effect of over 50% in size; further: potency means the concentration at half of the fitted maximal effect). An outline of the steps: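 Luminescent ATP content (CellTiter-Glo, 30 min, room temperature) served as the viability measure in HRE-bla ME-180 cells exposed to compounds for 17 hrs in low-serum medium (0.5% dialyzed FBS).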
The nature of test [10]: qHTS assay to identify small molecule agonists of H2AX (AID 1224845; active means well fitted activation curve with a large enough effect in the signal ratio in the repeat runs, not every such curve was filed as active; the % refers to the signal ratio). An outline of the steps: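 Wild-type CHO-K1 cells, plated overnight, exposed 3hr at 37C to 15 concentrations (0.76% DMSO final). Lysed, then HTRF anti-pH2AX (S139) cryptate and anti-H2AX-d2 antibodies, 24 hr room temperature; 665/620 nm emission read.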
A short description of test [11]: qHTS assay to identify small molecule agonists of the hypoxia (HIF-1) signaling pathway (AID 1224846; active means well fitted activation curve with a large enough effect in the signal ratio in the repeat runs, not every such curve was filed as active; the % refers to the signal ratio). An outline of the steps: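 Measured by blue/green FRET after loading CCF4-AM: beta-lactamase expressed from a hypoxia response element in ME-180 cells. Test agents were delivered in DMSO and left 17 hrs; cells had been plated 5 hrs earlier in low-serum (0.5% dialyzed FBS) medium.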

A short description of test [12]: qHTS assay to identify small molecule agonists of H2AX - cell viability counter screen (AID 1224847; calls by dose curve; further: nearly all actives have a fitted effect of over 30% in size; further: potency means the concentration at half of the fitted maximal effect; on activity change, negative = cytotoxicity: top concentration of the series differs between compounds). The method, boiled down:
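Quantitative HTS viability measurement: CHO-K1 wild-type cells in serum (10% FBS) medium, short 3 hr drug exposure at 37C with 0.76% DMSO, CellTiter-Glo luminescent detection.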

Test [13] can be described thus: qHTS assay to identify small molecule antagonists of the estrogen related receptor (ERR) signaling pathway from Tox21 library (AID 1224848). Further: nearly all actives have a fitted effect of over 50% in size. Further: potency means the concentration at half of the fitted maximal effect. The method, boiled down: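 ERR reporter cell line (from NTP) seeded 2,000 cells/well, rested 6 h at 37 C/5% CO2, then pin-dosed with compounds in DMSO. After 18 h at 37 C, ONE-Glo added; luminescence read after 30 min at room temperature.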

A short description of test [14]: qHTS assay to identify small molecule agonists of the estrogen related receptor (ERR) signaling pathway from Tox21 library (AID 1224849; calls by dose curve; further: nearly all actives have a fitted effect of over 15% in size). The note with it: ERR reporter cell line, ONE-Glo luciferase, 18 h; at 92.4 µM (top of the series) unless noted. The method, boiled down: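 We plated ERR reporter cells, waited 6 h, added compounds in DMSO by pin tool and incubated them 18 h at 37 C. ONE-Glo was then added and luminescence read after 30 min.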

Test [15] in a line: qHTS RealTime-Glo MT Cell Viability Assay in HepG2 cells - 24 hour (AID 1224867). Further: nearly all actives have a fitted effect of over 50% in size. An outline of the steps: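 Tox21 10K library screened in qHTS format on HepG2 cells carrying RealTime-Glo reagents. Compounds were added after a 5 h preincubation, and the luminescent signal from continuous culture was measured repeatedly during 40 h treatment.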
Test [16] can be described thus: qHTS RealTime-Glo MT Cell Viability Assay in HEK293 cells - 32 hour (AID 1224868). Further: nearly all actives have a fitted effect of over 50% in size. Further: potency means the concentration at half of the fitted maximal effect. On activity change, negative = cytotoxic: top concentration of the series differs between compounds. The method, boiled down:
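Luminescence generated by NanoLuc from substrate produced by living HEK293 cells served as the viability signal. Each value reflects the reading at its stated time point during continuous 40 h compound exposure at 37 C.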

The nature of test [17]: A CellTox Green Cytotoxicity Assay to monitor cytotoxicity in HEK293 cells - 0 hour (AID 1224869). Further: nearly all actives have a fitted effect of over 50% in size. An outline of the steps: (§1)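 Each value comes from one timepoint of a single continuous run in which HEK293 cells with CellTox Green were exposed to compound for up to 40 h at 37 C, dye fluorescence rising with cell death.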
Test [18] in a line: qHTS RealTime-Glo MT Cell Viability Assay in HepG2 cells - 40 hour (AID 1224870). Further: nearly all actives have a fitted effect of over 50% in size. The method, boiled down:
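HepG2 cells (600/well) mixed with RealTime-Glo MT reagent, settled 5 h at 37 C/5% CO2 before compound addition. Nonlytic NanoLuc luminescence from viable-cell prosubstrate reduction read repeatedly during 40 h treatment at 37 C.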

Test [19] is described as follows: A CellTox Green Cytotoxicity Assay to monitor cytotoxicity in HEK293 cells - 40 hour (AID 1224871). Further: nearly all actives have a fitted effect of over 45% in size. Further: potency means the concentration at half of the fitted maximal effect. The method, boiled down:
as §1

In test [20] the target is Thyrotropin receptor (Homo sapiens) (UniProt P16473). As to the kind of experiment: qHTS assay to identify small molecule agonists of the thyroid stimulating hormone receptor (TSHR) signaling pathway (AID 1224843; calls by dose curve; further: nearly all actives have a fitted effect of over 45% in size). The method, boiled down: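 TSHR-HEK293 cells in agonist mode, 30 min room-temperature step, then cAMP measured by competitive HTRF (cAMP-d2 with anti-cAMP cryptate) after 1 h at room temperature. Tested at 15 concentrations in triplicate.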
On the % scale 0 is the no-effect control and ±100 the full control effect.

Sequence of Luciferin 4-monooxygenase (Photinus pyralis) (P08659 whole entry, looked up): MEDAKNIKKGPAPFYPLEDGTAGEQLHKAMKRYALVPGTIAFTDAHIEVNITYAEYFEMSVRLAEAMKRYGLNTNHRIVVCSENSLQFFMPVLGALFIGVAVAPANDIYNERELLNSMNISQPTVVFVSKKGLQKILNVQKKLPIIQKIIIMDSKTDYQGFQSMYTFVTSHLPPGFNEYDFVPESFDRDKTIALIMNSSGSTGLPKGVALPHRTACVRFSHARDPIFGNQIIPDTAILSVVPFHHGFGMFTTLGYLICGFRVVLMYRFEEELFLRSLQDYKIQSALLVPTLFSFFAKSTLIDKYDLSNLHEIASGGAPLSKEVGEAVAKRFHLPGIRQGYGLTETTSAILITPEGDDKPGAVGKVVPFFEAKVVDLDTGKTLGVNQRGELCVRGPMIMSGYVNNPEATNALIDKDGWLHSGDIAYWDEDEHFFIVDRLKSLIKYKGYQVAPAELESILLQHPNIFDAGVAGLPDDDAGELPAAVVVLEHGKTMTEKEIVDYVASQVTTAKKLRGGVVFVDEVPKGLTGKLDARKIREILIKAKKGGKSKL
Sequence of Nuclear receptor subfamily 1 group I member 3 (Homo sapiens) (Q14994 whole entry, looked up): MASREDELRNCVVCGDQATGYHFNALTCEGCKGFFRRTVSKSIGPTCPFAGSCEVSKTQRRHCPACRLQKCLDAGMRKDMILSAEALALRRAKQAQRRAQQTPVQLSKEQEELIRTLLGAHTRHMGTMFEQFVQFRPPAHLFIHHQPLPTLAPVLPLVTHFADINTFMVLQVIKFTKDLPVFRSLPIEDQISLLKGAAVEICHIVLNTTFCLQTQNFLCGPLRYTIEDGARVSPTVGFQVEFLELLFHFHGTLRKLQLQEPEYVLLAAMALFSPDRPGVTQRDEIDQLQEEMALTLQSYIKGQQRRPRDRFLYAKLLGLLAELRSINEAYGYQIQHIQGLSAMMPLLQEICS
Sequence of Thyrotropin receptor (Homo sapiens) (P16473 whole entry, looked up): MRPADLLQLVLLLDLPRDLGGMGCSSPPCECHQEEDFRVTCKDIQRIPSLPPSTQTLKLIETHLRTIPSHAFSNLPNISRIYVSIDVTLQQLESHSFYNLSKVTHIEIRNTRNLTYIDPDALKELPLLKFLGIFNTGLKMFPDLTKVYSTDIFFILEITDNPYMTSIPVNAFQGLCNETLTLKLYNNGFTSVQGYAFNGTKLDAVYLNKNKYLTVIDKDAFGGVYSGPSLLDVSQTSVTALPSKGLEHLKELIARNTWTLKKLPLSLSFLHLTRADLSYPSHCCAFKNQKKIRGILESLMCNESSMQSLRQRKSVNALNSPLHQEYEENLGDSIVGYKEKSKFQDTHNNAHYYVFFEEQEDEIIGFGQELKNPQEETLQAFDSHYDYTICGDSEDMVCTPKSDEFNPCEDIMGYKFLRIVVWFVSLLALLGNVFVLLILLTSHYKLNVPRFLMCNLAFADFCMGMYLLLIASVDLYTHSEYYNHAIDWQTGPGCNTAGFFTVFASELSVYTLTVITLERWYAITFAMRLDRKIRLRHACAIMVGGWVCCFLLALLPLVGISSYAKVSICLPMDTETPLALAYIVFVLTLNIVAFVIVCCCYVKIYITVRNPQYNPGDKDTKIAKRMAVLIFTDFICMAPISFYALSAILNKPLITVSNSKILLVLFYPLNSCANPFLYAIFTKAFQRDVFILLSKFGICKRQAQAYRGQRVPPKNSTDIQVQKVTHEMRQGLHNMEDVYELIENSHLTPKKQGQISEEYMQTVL

As for `CCCCCCCCCCCCCCCCCO`, the activity change, negative = inhibition in test [1] was 3.61% [at 23.6 µM]. For the same compound, the viability change, negative = cytotoxic is 0.185% [at 19 µM] in test [2] and -0.916% [at 19 µM] in test [6]. In addition, the activity change, negative = cytotoxicity is 8.93% [at 19 µM] in test [3], 4.42% [at 15.8 µM] in test [9], -0.549% [at 31.6 µM] in test [12] and 0.355% [at 15.8 µM] in test [15]. Also, the figures for the activity, negative = inhibition in test [4], in test [7] and in test [13] were 9.23% [at 19 µM], 44.5% [at 19 µM] and -9.79% [at 19 µM], respectively. Further, the values for the activation in [5], in test [8] and in [11] were 0.0374% [at 19 µM], 4.3% [at 19 µM] and -0.342% [at 15.8 µM], respectively. The activation (H2AX phosphorylation) in test [10] is -3.22% [at 31.6 µM]. In addition, the activity change, positive = activation in [14] was -4.89% [at 19 µM]. In addition, the activity change, negative = cytotoxic in test [16] was 6.41% [at 15.8 µM]; in [18], -3.35% [at 15.8 µM]. In addition, the cytotoxicity in test [17] is -13.6% [at 15.8 µM]. In addition, the cytotoxicity increase in test [19] was -18.9% [at 15.8 µM].
Turning to `CC1=CCC(=O)O1`, the Potency entry in test [1], in [2], in test [3], in test [4], in [5] and in test [6] was “inactive” throughout. Also, the Potency entry in [7], in test [8], in [20], in [9], in [10] and in test [12] was “inactive” each time. For the same compound, the Potency result in test [13], in test [15], in [16], in [17], in test [18] and in test [19] was “inactive” each time. Also, the compound was called inactive in test [11]. In addition, in test [14], the activity change, positive = activation is 8.22%.
Take `C#CC(O)CCC` (stereo unspecified): the Potency entry in test [1], in [2], in test [3], in [4], in test [5] and in test [6] was “inactive” in each case. For the same compound, the Potency entry in test [7], in test [8], in test [20], in test [9], in test [10] and in test [13] was “inactive” each time. Moreover, the Potency result in test [15], in test [16], in test [17], in test [18] and in [19] was “inactive” each time. Moreover, the result in [11] was inactive. Further, the activity change, positive = activation in [14] was 6.08%.
With `Oc1ccc(-c2ccc(O)cc2)cc1`, the Potency in test [1] was 40.2 µM (active); in [5], 17.3 µM (active); in [9] it was 49.3 µM (active). In addition, the Potency entry in [2], in test [3], in test [4], in test [6], in test [7] and in test [8] was “inactive” each time. Further, the Potency entry in test [20], in test [15], in test [17] and in [18] was “inactive” throughout. For the same compound, the call in [11] was inactive. For the same compound, in test [14], the activity change, positive = activation is -24.2%.
In the case of `CCCCOCC`, the Potency result in test [1], in test [2], in test [3], in test [4], in test [5] and in test [6] was “inactive” throughout. In addition, the Potency entry in test [7], in test [8], in [20], in [9], in test [10] and in [12] was “inactive” in each case. Moreover, the Potency entry in test [13], in [15], in test [17], in test [18] and in [19] was “inactive” in each case. In [11], the outcome was inactive. Besides, the activity change, positive = activation in test [14] was -0.464%.
For `CCCCCCOc1cc(C)c(O)c(C)c1C`, the Potency entry in test [1], in test [2], in test [3], in [4], in test [7] and in test [8] was “inactive” in each case. In addition, the Potency entry in test [17] is “inactive”. Further, the Potency was 49.2 µM (active) in [5]; 55.1 µM (active) in [6]; 102 µM (active) in test [12]; 61.9 µM (active) in [13]; 15.7 µM (active) in test [16]; 44.2 µM (active) in [19]. Also, the activity change, positive = activation in [14] is -42.5%.
